# This is a sample that favours compounds with a hit; in the whole collection about 2.1% have one here.
# ADAM10 inh = inhibits human ADAM10; O14672; recombinant ADAM10, EDANS/DABCYL FRET peptide cleavage, 3 h; inhibition, % at 7 µM; hit rate 0.62% among 370,000;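 active = inhibition above a per-campaign cutoff equal to the mean of compounds falling between control-based bounds plus 3 SD, cut at about 20% in these data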
# PLC-beta3 inh = PLC-beta3 (human) inhibition, primary screen; Q01970; Purified PLC-beta3, fluorogenic substrate, fluorescence; inhibition, % at 12.2 µM; hit rate 0.18% among 370,000; AID 720704; in the data active = inhibition above about 11%
# ADAM17 inh = ADAM17 inhibition, QFRET primary screen. recombinant ADAM17, EDANS/DABCYL FRET peptide cleavage. inhibition, % at 6.95 µM. hit rate 0.83% among 370,000. AID 720648;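 active = inhibition above the mean of compounds lying between control limits plus 3 SD, set per campaign, cut at about 8.5% in these data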
# PLCg1 inh = blocks human PLC-gamma1 enzyme activity. P19174. purified PLC-gamma1, fluorogenic substrate, fluorescence. inhibition, % at 12.2 µM. hit rate 0.84% among 370,000. AID 720700; in the data active = inhibition above about 9.5%
# Rce1 inh = inhibitors of yeast Ras-converting enzyme; hit rate 0.27% among 290,000; yeast membranes, quenched prenylated peptide cleavage fluorescence; AID 2563; calls only; Q03530;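 active = fall in fluorescence gain of 50% or more versus controls, with final raw signal at or below 3038400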
# Target sequence (Q03530 whole entry, looked up): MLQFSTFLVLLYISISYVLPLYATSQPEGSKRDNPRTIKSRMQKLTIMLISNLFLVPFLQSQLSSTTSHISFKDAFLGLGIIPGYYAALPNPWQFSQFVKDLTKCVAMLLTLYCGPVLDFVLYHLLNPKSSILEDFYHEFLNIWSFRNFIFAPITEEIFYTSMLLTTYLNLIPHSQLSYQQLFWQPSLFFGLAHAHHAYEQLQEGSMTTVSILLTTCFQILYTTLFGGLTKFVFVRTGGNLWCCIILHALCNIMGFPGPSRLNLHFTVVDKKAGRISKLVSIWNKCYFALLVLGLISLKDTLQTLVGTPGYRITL
# ADAM10 counter = inhibits human ADAM10 in ADAM17 exosite counter-screen; shares compounds with ADAM17 inh; recombinant ADAM10, EDANS/DABCYL FRET peptide cleavage, 3 h; inhibition, % at 6.95 µM; hit rate 47% among 2,900;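 active = mean inhibition over the triplicate runs exceeds the activity threshold set in the earlier primary screen, cut at about 20% in these data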
# ADAM17 confirm = human ADAM17 inhibition, confirmation; AID 743257; hit rate 65% among 2,900; shares compounds with ADAM17 inh; inhibition, % at 6.95 µM; recombinant ADAM17, EDANS/DABCYL QFRET peptide cleavage;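 active = mean inhibition across replicates above the hit cutoff set in the primary screen, cut at about 8.5% in these data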
# Numbers stand for hits; i = inactive; nt = no result given.
SMILES,ADAM10 inh,PLC-beta3 inh,ADAM17 inh,PLCg1 inh,Rce1 inh,ADAM10 counter,ADAM17 confirm
O=C(COC(=O)c1cc(=O)[nH]c2ccccc12)NCCc1ccccc1,i,i,i,i,nt,nt,nt
COC(=O)[C@]12C[C@H](CC(=O)NCCCCc3ccccc3)C(=O)N(Cc3ccco3)C1=C[C@H](C(C)(C)C)O[C@@H]2C,i,i,9.3,i,nt,27.3,14.9
O=C(Nc1ccc2c(c1)OCO2)C1Cc2c(-c3ccccc3Oc3ccccc3)ccnc2O1 (configuration not stated),i,i,8.9,i,nt,20.1,9.7
CC1(C)CC(=O)c2sc(NS(=O)(=O)c3ccc([N+](=O)[O-])cc3)nc2C1,i,i,15.8,i,i,21.9,i
COC(=O)c1ccccc1NC(=O)CCNC(=O)Cn1cnc2ccccc2c1=O,i,i,i,i,i,nt,nt
C=C(C)CN1CCN(S(=O)(=O)c2ccc(C)c(N(C)S(=O)(=O)c3ccc(C)cc3)c2C)CC1,i,i,10,i,i,i,11
C/C(=C\c1ccc(C(=O)O)cc1)c1ccc2c(c1)C(C)(C)CCC2(C)C,i,i,9.0,i,nt,i,i
COc1ccccc1C(=O)Nc1nc(-c2ccc(S(=O)(=O)N3CCOCC3)cc2)cs1,i,i,i,i,i,nt,nt
COc1cccc(CN(C)C(=O)c2ccc(OCC(=O)Nc3cccc(C(F)(F)F)c3)c(OC)c2)c1,i,i,8.8,i,i,25.9,15.3
CNc1nc(-c2ccccc2)nc(-c2ccccc2)c1C#N,i,i,i,i,i,nt,nt
CCC(=O)Nc1cccc(-c2cn3ccccc3n2)c1,i,i,i,i,i,nt,nt
CC(=O)O[C@@H](Cc1ccc(O)cc1)C(=O)CC(C)C,i,i,9.2,i,nt,i,i
COc1ccc(CN(C(=O)c2nsc(Cl)c2Cl)C(C(=O)NC2CCCC2)c2ccc(C)cc2)cc1 (configuration not stated),i,i,10,i,i,i,14
Cc1cccc(-n2c(SC(C)C(=O)O)nc3sc4c(c3c2=O)CCCC4)c1 (configuration not stated),i,i,i,i,i,nt,nt
CCOC(=O)CC(=O)CSCC(=O)Nc1ccc(C)cc1,i,i,9.1,i,i,i,i
O=S(=O)(c1ccc(Cl)cc1)N1CCCC1c1nc(-c2ccc(Cl)cc2)no1 (configuration not stated),i,i,9.8,i,i,i,i
COC(=O)c1ccc(CCc2cc(O)c(Br)cc2O)cc1,i,i,8.9,i,nt,i,i
C=CCN(C(=O)CCC(=O)Nc1cc(C)on1)C(C(=O)NC(C)(C)C)c1ccc(OC)cc1 (configuration not stated),i,i,i,i,i,nt,nt
Cc1cc(Cc2ccc(N)c(C)c2)ccc1N,i,i,i,i,i,nt,nt
CCN(CC)C(=O)CN(c1cc2c(cc1OC)oc1ccccc12)S(=O)(=O)c1ccc(C)cc1,i,i,15.5,i,i,i,i
O=C(Nc1ccccc1-c1nc2ccccc2[nH]1)c1ccc(S(=O)(=O)N2CCCCC2)cc1,i,i,i,i,i,nt,nt
COc1ccc(C2=NN(C(=O)CSc3nnc(-c4ccccc4F)o3)C(c3ccco3)C2)cc1 (configuration not stated),i,i,11,i,i,i,i
CCSc1nnc(NC(=O)CCc2ccc(OC)cc2)s1,i,i,9.1,i,i,i,i
CC(C)c1[nH]nc2c1C(c1ccc(F)cc1)N(Cc1ccccc1)C2=O (configuration not stated),i,i,i,i,nt,nt,nt
C[C@@H]1CN([C@H](C)CO)C(=O)c2cc(Br)cnc2O[C@@H]1CN(C)C(=O)Nc1ccccc1,i,i,i,i,nt,nt,nt
SMILES,ADAM10 inh,PLC-beta3 inh,ADAM17 inh,PLCg1 inh,Rce1 inh,ADAM10 counter,ADAM17 confirm
CCn1c2ccccc2c2cc(NC(=O)CSc3nnc(-c4ccc(OC)c(OC)c4)n3N)ccc21,i,i,i,i,i,nt,nt
N#C/C(=C\c1cn(CCOc2ccccc2)c2ccccc12)C(=O)NCc1cccs1,i,i,i,i,i,nt,nt
COc1ccc(C2c3c(-c4ccccc4O)n[nH]c3C(=O)N2CCc2ccc(OC)c(OC)c2)cc1 (configuration not stated),23.9,i,11.8,i,i,22.8,14.5
Cc1cc(SCC(=O)Nc2cccc(S(=O)(=O)NC3=NCCCCC3)c2)c(C)cc1Br,i,i,11.5,i,i,27.6,17.9
Cc1cc(C)n2cc(CSCc3ccco3)nc2n1,i,i,i,i,i,nt,nt
O=C(Cc1ccccc1)N1CCN(C(=O)c2ccco2)CC1,i,i,i,i,i,nt,nt
O=C(CCCOC(=O)c1ccc(O)cc1O)c1ccc(Br)cc1,i,i,11.4,i,nt,i,10.0
O=C(O)Cc1csc2ccccc12,i,i,10.0,i,i,i,i
O=S1(=O)c2ccc(N3CCSCC3)cc2Oc2ccccc2CN1Cc1cn(Cc2ccc(F)cc2)nn1,i,i,i,i,nt,nt,nt
CC(=O)O[C@@H]1C=C[C@@H](C#Cc2ccc(C(C)(C)C)cc2)O[C@@H]1COC(=O)Nc1ccccc1,i,i,13,i,nt,29,13
CN(C)S(=O)(=O)c1cccc(NC(=O)c2cc(-c3cccs3)nn2-c2cccc(Cl)c2)c1,i,i,12.5,i,i,i,11.8
COc1cccc(C(C)(O)c2nc(-c3csc4ccccc34)cs2)c1 (configuration not stated),i,i,9.5,i,nt,33,16
COCCOc1ccc(C(F)(F)F)cc1NC(=O)CN1C(=O)NC2(CCCc3ccccc32)C1=O (configuration not stated),i,i,9.7,i,nt,i,10.0
O=C1CN(S(=O)(=O)c2cccc(Br)c2)CCN1,i,i,i,i,nt,nt,nt
COC(=O)[C@]12C[C@H](CC(=O)NCCC(C)C)C(=O)N(Cc3ccco3)C1=C[C@H](C1CCCC1)O[C@@H]2C,i,i,i,i,nt,nt,nt
O=S(=O)(Nc1ccc(O)c(Sc2nc3ccccc3s2)c1)c1ccc(F)cc1,i,i,10.5,i,i,34.2,23.3
CCCCN1CC(COc2ccc(OC)cc2)OCCS1(=O)=O (configuration not stated),i,i,i,i,nt,nt,nt
COc1cc2c(cc1OC)C(c1ccc3c(c1)Cc1ccccc1-3)OC(=O)C2 (configuration not stated),i,i,i,i,nt,nt,nt
Cc1c(NC(=O)COc2cccc3c2OC(C)(C)C3)c(=O)n(-c2ccccc2)n1C,i,i,i,i,i,nt,nt
C[C@@H]1CN([C@H](C)CO)C(=O)c2cc(NS(=O)(=O)c3ccc(F)cc3)ccc2O[C@@H]1CN(C)Cc1ccc(Cl)c(Cl)c1,i,i,9.6,i,nt,39,19
COc1ccc(NC(=O)COC(=O)Cc2c[nH]c3ccccc23)cc1Cl,i,i,i,i,nt,nt,nt
